Screens: PubChem BioAssay, National Center for Advancing Translational Sciences (NCATS)
ELG1 DNA repair – ELG1-dependent DNA repair inhibition | HEK293T ELG1-luciferase reporter, luminescence, 16 h; DNA damage induced by 5-fluorouridine | Potency, µM (series often up to 46.1 µM), for the others: at the top dose activity change, negative = inhibition, actives largely listed as inhibitors | 330,000 compounds, 2.3% hits | AID 504467; also: potency is read from the fitted curve at half-maximal effect; nearly all actives have a fitted effect of over 55% in size
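Cells (2,000 per well) received 5-fluorouridine plus test compound or DMSO and were incubated 16 hr at 37 °C, 5% CO2. Luciferase activity was read by luminescence 30 min after ONE-Glo addition; signal suppression marked inhibition of damage-induced ELG1 function.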
Giardia killer – Giardia lamblia killing; AID 540267; 340,000 compounds, 0.15% hits; Giardia lamblia trophozoite viability; activity change, % at 7.66 µM, hits read low; in the data active = activity change below about -80%; inconclusive = between about -30% and that limit;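 also: parasites exposed to compound for two days anaerobically before the ATP read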
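Anaerobic 48 hrs incubation at 37 deg C of 100 trophozoites/well with test compounds; ATPLite 1-Step luminescence, 15-30 min RT, reports cellular ATP as viability.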
TDP1 block – TDP1 (human) enzyme inhibition; Q9NUW8; recombinant TDP1, AlphaScreen DNA substrate cleavage; 350,000 compounds, 0.28% hits; Potency, µM (top dose mostly 130 µM), without a hit: at the top dose activity change, negative = inhibition, actives largely listed as inhibitors; also: potency is read from the fitted curve at half-maximal effect; nearly all actives have a fitted effect of over 40% in size
Target sequence (Q9NUW8 whole entry, looked up): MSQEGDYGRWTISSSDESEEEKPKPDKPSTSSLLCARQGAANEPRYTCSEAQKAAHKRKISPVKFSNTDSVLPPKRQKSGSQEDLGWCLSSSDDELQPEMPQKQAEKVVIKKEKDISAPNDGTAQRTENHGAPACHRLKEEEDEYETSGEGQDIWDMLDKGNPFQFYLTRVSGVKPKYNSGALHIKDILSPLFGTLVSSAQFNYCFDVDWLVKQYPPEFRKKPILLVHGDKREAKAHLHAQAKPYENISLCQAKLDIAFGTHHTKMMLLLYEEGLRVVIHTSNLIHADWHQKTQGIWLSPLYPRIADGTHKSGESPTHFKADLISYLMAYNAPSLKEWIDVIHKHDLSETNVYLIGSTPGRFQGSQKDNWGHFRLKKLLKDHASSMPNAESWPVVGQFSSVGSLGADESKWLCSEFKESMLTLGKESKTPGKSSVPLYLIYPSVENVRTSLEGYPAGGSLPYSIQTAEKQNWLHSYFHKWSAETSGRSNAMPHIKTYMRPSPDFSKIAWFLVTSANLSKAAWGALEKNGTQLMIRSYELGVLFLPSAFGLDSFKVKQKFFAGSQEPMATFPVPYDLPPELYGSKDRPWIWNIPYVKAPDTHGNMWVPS
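Compounds were preincubated with Tdp1 (1 nM final) for 15 min at room temperature before substrate (15 nM final) started a 5 min reaction; beads (10 ug/ml final) were then added for 10 min before AlphaScreen detection.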
TDP1 cell CPT – DT40-hTDP1 cell growth loss with CPT | AID 686979 | 420,000 compounds, 12% hits | chicken DT40 Tdp1-/-;hTDP1 cells + 20 nM CPT, ATP luminescence, 48 h | Potency, µM (doses to about 46.2 µM), for the others: at the top dose activity change, negative = growth inhibition, most hits filed as inhibitors; also: potency is read from the fitted curve at half-maximal effect; nearly all actives have a fitted effect of over 55% in size
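Cell growth measured by CellTiter-Glo luminescence after a minimum 48 h, 37 C compound exposure with 20 nM CPT in Tdp1-knockout DT40 cells stably expressing hTDP1, seeded 400/well; qHTS titration format.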
IL-1B inflam inh – inhibitors of inflammasome signaling (IL-1 beta secretion); activity change, % at 57.5 µM; 360,000 compounds, 4.7% hits; THP-1 LPS/ATP IL-1B secretion, AlphaLISA, 16 h; active compounds read low; in the data active = activity change below about -50%; inconclusive = mostly about -30% to -49%
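THP-1 cells pretreated 1 hr with compounds (up to 57.5 uM final), then stimulated with LPS (250 ng/mL final) plus ATP (1.25 mM final); secreted IL-1B measured by AlphaLISA after 16 hr, decreased signal indicating inhibition.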
DT40 TDP1 no CPT – qHTS for Inhibitors of human tyrosyl-DNA phosphodiesterase 1 (TDP1): qHTS in cells in absence of CPT | AID 686978, 2013 | DT40 Tdp1-/- hTDP1 cells, no CPT, ATP luminescence, 48 h | Potency, µM (top dose mostly 46.2 µM), for the others: top-dose activity change, negative = growth inhibition, hits mostly inhibitors | 420,000 compounds, 15% hits; also: potency is read from the fitted curve at half-maximal effect; nearly all actives have a fitted effect of over 55% in size
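Readout: luminescence from CellTiter-Glo after 30 min in the dark at RT. Cells: DT40 Tdp1-/- with stable hTDP1, 400/well. Exposure: compounds alone, ≥48 hr, 37 °C.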
The depositor's hits bear a star; u = inconclusive; x = not tested or not shown; ! = not active in a repeat; [ ] = dose if it differs, or a comment. Compounds with a hit are over-represented: about 19% of the library has one in this group of screens. Unless noted, calls follow the shape of the dose curve; as a rule, active = well fitted curve in the direction sought with a large enough effect; inconclusive = small, poorly fitted or top-dose-only effect, or another doubt; inactive = no such curve, though single readings can be large; an effect the other way counts as inactive or inconclusive. % is scaled to controls: 0 for no effect and ±100 for the full control effect.

SMILES	ELG1 DNA repair	Giardia killer	TDP1 block	TDP1 cell CPT	IL-1B inflam inh	DT40 TDP1 no CPT
COc1cc(N(C)C)c(OC)cc1/C=C1\Cc2ccccc2C1=O	x	x	x	u	x	11.2µM*
COc1ccc(C(=O)NNc2ncnc3c2cnn3-c2cccc(Cl)c2)cc1OC	x	x	-2.6%	u	x	u
O=C(N/N=C/c1ccc(Cl)cc1Cl)c1n[nH]c2c1CCCC2	u	-6.0	5.3%	2.91µM*	3.7	2.91µM*
COC(=O)c1scc(-c2ccccc2)c1S(=O)(=O)Nc1cccc(C)c1C	x	x	8.4%	u	x	25.9µM*
CN(C)c1cccc(C(=O)NNC(=O)/C=C/c2cccs2)c1	16.4%	4.0	4.4%	-13.2%	-27.0	-12.4%
CCCNc1ccc(-c2nc(-c3ccco3)no2)cc1[N+](=O)[O-]	x	x	0.0%	-3.0%	x	-26.2%
Cc1nn(-c2ccc(Cl)cc2)c(Cl)c1/C=C(\C#N)C(N)=O	u	-21.1	0.0%	u	-6.0	u
COc1ccc(NS(=O)(=O)c2cccc(C(=O)NN=C(C)c3ccco3)c2)cc1	0.0%	-24.7	1.9%	-6.7%	15.5	u
CCOC(=O)C1(C)C(C(=O)OC)=C(c2ccc(OC)cc2)c2ccccc2N1C(=O)OC (centres undefined)	u	15.0	1.4%[56.1 µM]	20.6µM*	-17.5	13µM*
CCc1noc(C)c1C(=O)Nc1sc(C(=O)N(C)C)c(C)c1C#N	x	1.9	x	-9.7%	-8.0	-0.5%
Cc1ccc(NC(=O)CN2CCN(C3CCCCC3)C(=O)C2=O)cc1C	x	x	3.8%	u	x	-7.1%
Cc1cc(C)c(Cn2c3ccccc3c3cnn(CC(=O)NCc4cccs4)c(=O)c32)c(C)c1	x	x	5.1%	14.6µM*	x	20.6µM*
COc1ccc(-c2cc(C(=O)NCc3ccc(F)cc3)c3c(-c4ccc(F)cc4)[nH]nc3n2)cc1OC	x	x	0.5%	16.4µM*	x	18.4µM*
CCN(CC)CCCn1c2c(c(SCC(=O)Nc3cccc4ccccc34)nc1=O)CCC2	-0.9%	10.9	0.2%	-13.0%	-2.9	-25.9%
COc1ccc2ccc3c(c2c1)N=C[C@]1(O3)N(C)c2ccccc2C1(C)C	-2.0%	-15.7	7.3%	18.4µM*	-25.5	10.3µM*
CN(Cc1ccccc1Cl)C(=O)C1CCC(=O)N(C2CCCCCC2)C1 (centres undefined)	-10.6%	-5.7	x	u	-20.8	u
COc1ccc(/C=N/NC(=O)CCn2cnc(-c3ccccc3)c2-c2ccccc2)cc1OC	u	-20.9	-2.7%	5.17µM*	16.3	6.51µM*
CN(C(=O)COC(=O)/C=C/c1cccc([N+](=O)[O-])c1)C1CCS(=O)(=O)C1 (centres undefined)	13µM*	-4.0	2.6%	-11.9%	-9.4	0.3%
COc1ccccc1NC(=O)Nc1nc(C(N)CCc2ccccc2)cs1 (centres undefined)	x	x	x	u	-29.0	13µM*
Cc1cc(NC(=O)CSCC(=O)OCC(=O)c2ccc(Br)cc2)no1	x	x	x	7.2%	30.3	-3.8%
COC(=O)c1ccccc1NC1c2ccccc2C(=O)N1c1cccnc1 (centres undefined)	-0.1%	-1.3	7.6%	14.6µM*	-11.7	u
O=C(Cn1c(=O)n(Cc2ccccc2)c(=O)c2sc3ccccc3c21)Nc1ccccc1	x	x	3.8%	u	x	u
CN1CCN(CCCN2c3ccccc3Sc3ccccc32)CC1	x	x	9.2%	u	x	u
Cc1cc(C(O)c2ncc(-c3ccccc3)[nH]2)ccc1F (centres undefined)	x	x	x	16.4µM*	23.4	u
Cc1cccc(OCC(=O)N/N=C/c2cc([N+](=O)[O-])ccc2N2CCOCC2)c1	u	-19.9	7.8%	20.6µM*	9.6	18.4µM*
Cc1ccc(-c2nc3ccccn3c2Nc2ccccc2C)s1	x	x	7.0%	u	x	20.6µM*
